Laboratory results taken from PubChem BioAssay AID485338 (The Scripps Research Institute Molecular Screening Center, 2010).
Potency and affinity values are given separately. Active and inactive are the calls of the source.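 Rule for the calls: active = mean inhibition of cell viability at 10 µM of at least 40% (some results past the limit were not filed as active); inactive = the rest.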

Assay: cytotoxicity in DLD-1 colorectal cells, late-stage follow-up, cytotoxicity control for KLF5 inhibitor project, cell-based, luminescence, round 1 (AID 485338)
Conditions: DLD-1 viability, CellTiter-Glo ATP luminescence; series mostly up to 20 µM

Row | Compound | outcome
1 | CCOC(=O)c1sc(NC(=O)c2ccc3ncsc3c2)nc1C | inactive
2 | CCCc1ccc(-c2ccc(/C=C/C(=O)O)cc2)nc1 | inactive
3 | COC(=O)c1ccc2nc(Nc3nc4ccc(F)cc4s3)sc2c1 | inactive
4 | Cc1ccc2nc(NC(=O)CCCc3nc4ccccc4s3)sc2c1 | inactive
